This is a sample that favours compounds with a hit; in the whole collection about 2.9% have one here.
DRD3 agonist: activates the human D3 dopamine receptor | max activation, % | 0.58% of 410,000 active | D3R DiscoveRx beta-arrestin cells, luminescence, 90 min | P35462; in the data active means max activation above about 30%; further: 0% is about no effect
Target sequence (P35462 whole entry, looked up): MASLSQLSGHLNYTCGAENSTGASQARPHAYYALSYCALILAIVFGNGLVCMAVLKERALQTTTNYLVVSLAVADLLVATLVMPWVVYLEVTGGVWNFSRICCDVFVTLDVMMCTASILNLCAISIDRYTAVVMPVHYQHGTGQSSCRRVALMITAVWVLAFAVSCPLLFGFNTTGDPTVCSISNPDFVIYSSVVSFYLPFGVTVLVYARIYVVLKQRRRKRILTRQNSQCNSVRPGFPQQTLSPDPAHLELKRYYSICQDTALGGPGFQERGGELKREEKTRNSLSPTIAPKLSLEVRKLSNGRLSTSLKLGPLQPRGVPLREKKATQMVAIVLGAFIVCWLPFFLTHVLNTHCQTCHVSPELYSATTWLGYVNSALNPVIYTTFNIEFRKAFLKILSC
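Agonist mode: compounds and dopamine controls were applied to plated cells for 90 min at 37 degrees C after an overnight attachment at 1500 cells/well. Luminescent read-out followed 30 - 60 minutes at room temperature with DiscoveRx detection reagent.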
DRD3 antagonist: blocks the human D3 dopamine receptor | P35462 | D3R cells, DiscoveRx beta-arrestin luminescence, antagonist mode; hits give low values | max response, negative = inhibition, % | 2.5% of 360,000 active | AID 652054; in the data active means max response below about -50%; inconclusive means no clear call, values can overlap the other calls; further: on the % scale 0 is the no-effect control and ±100 the full control effect
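Cells expressing the human receptor were seeded at 1500 cells/well, incubated overnight at 37 degrees C in 5% CO2, then exposed to library compounds with dopamine controls for 90 minutes at 37 degrees C before luminescent detection.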
a7 integrin act: integrin-mediated muscular dystrophy alleviation activation; alpha7betagal myoblasts, beta-gal FDG fluorescence, 48 h; Potency, µM (top dose mostly 38.3 µM), without a hit: at the top dose activation, hits mostly activators; 0.064% of 350,000 active; active means well fitted activation curve with a large enough effect; inconclusive means small, poorly fitted or top-dose-only effect; inactive means no such curve, though single readings can be large or run the other way;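 further: potency means the concentration at half of the fitted maximal effect; 100% = response of the positive control SU9516; nearly all actives have a fitted effect of over 60% in size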
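alpha7betagal+/- myoblasts (passage 13, 250/well) treated 48 h at 37C with compounds at 1:260 dilution of DMSO stock. Lysed, then beta-galactosidase activity read as FDG fluorescence (ex 480/em 540) after 30 min, with pre-read for autofluorescence.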
The depositor's hits bear a star; ? = inconclusive; . = not tested or not shown; [ ] = dose if it differs, or a comment.

SMILES	DRD3 agonist	DRD3 antagonist	a7 integrin act
Cc1ccc(S(=O)(=O)N(Cc2ccc([N+](=O)[O-])cc2)C(=O)N2CCN(C)CC2)cc1	4	7	22%
CCCCCC/C(C=O)=C\c1ccccc1	8	17	.
CCOC(=O)C1(Cc2ccc(OC)cc2)CCN(C(=O)CC2CCC(=O)N2)CC1 (stereo unspecified)	1	8	?
Cc1ccc2c(c1)C(=O)C(=O)N2Cc1ccc(Br)cc1	-37	?	0%
O=C(NC1CCSc2ccccc21)c1ccccc1Cl (stereo unspecified)	6	2	?
O=C(NCC1CCCO1)c1ccc2c(c1)N(Cc1ccc(Cl)cc1)CCS2 (stereo unspecified)	-9	-1	-1%
Cc1ccc(NC(=S)C2=C(O)c3ccccc3N(C)S2(=O)=O)cc1	-3	-73*	2%
O=C(Oc1ccc(Cl)c2cccnc12)N1CCOCC1	1	13	-8%
NNC(=O)c1ccc(Cn2cccn2)o1	-12	-13	-5%
CC(C)CN(CC(C)C)S(=O)(=O)N1CCC(C(=O)NCc2ccco2)CC1	0	3	-25%
COc1cc(/C=C/C(=O)OCC(=O)N2CCC(C)CC2)ccc1O	-10	-21	-14%
CCOC(=O)C1CCN(C(=O)c2sc3ncnc(N4CCC(C)CC4)c3c2C)CC1	-22	-16	-18%
COc1ccc(/C=N/N2CCN(Cc3ccc(C)cc3)CC2)cc1Br	-8	-92*	0%
Nc1cc(=O)[nH]c(SCCNS(=O)(=O)c2ccccc2)n1	7	36	6%
CCOC(=O)N1CCN(CC(O)c2c[nH]c3ccc(OC)cc23)CC1 (stereo unspecified)	2	65	-1%
CC(C)CCn1cnc2c(c1=O)c1nc3ccccc3nc1n2Cc1ccc2c(c1)OCO2	2	-8	22%
O=C(NCCc1ccccc1F)N[C@@H](Cc1ccccc1)C(=O)O	-4	-4	-5%
COc1ccc(CN2CCC(Cc3ccccc3)CC2)cc1OC	-18	?	-53%
O=[N+]([O-])c1ccc(/C=N/N=C/c2ccc([N+](=O)[O-])o2)o1	-35	-81*	-26%
Cc1ccc(N2CCN(C(=O)c3c(C)oc4ncnc(N5CCCCC5)c34)CC2)c(C)c1	-13	.	.
COC(=O)c1ccccc1NC(=O)NC1CCN(Cc2ccccc2)CC1	-33	-93*	13%
C=CCc1cccc(Cl)c1OCCCNC1CCCC1	-9	-89*	-83%
O=C1c2ccccc2S(=O)(=O)c2cc(N3CCC(C(=O)N4CCCCC4)CC3)ccc21	38*	49	-30%
COc1ccc(/C=N/OCC(=O)Nn2c(C)nc3ccccc3c2=O)cc1	33*	8	-21%
COC(=O)[C@H](Cc1ccc(O)cc1)NC(=O)Cn1ccc(NC(=O)OCc2ccccc2)nc1=O	2	0	0%
SMILES	DRD3 agonist	DRD3 antagonist	a7 integrin act
CC1(C)CC(NS(=O)(=O)c2ccccc2)CC(C)(C)N1	-1	-2	7%
CCOc1ccc(OCCC(=O)N(CC)CC(=O)Nc2ccccc2OC)cc1	31*	1	27%
COc1cccc(Nc2nc3ccccc3n3nnnc23)c1	1	-11	6%
COc1ccc(C(=O)C2CCN(C(=O)c3ccc(F)cc3)CC2)cc1	2	11	1%
Cc1ccc(NC(=S)NNC(=O)Cn2nc(C(F)F)cc2C(F)F)cc1	-1	0	1%
COc1ccc(C(=O)/C=C/c2ccc(O)cc2)c(O)c1CC=C(C)C	13	-67*	-47%
CCN1CCN(C(c2ccccc2)c2nnnn2Cc2ccc(OC)cc2)CC1 (stereo unspecified)	-9	-14	-43%
Cc1ccc(NC(=S)NNc2ncc(C(F)(F)F)cc2Cl)c(C)c1	-13	-53*	-2%
CC(=O)N1c2ccc(S(=O)(=O)N3CCCC(C(=O)N4CCC(C)CC4)C3)cc2CC1C (stereo unspecified)	3	7	-1%
CCC1C(=O)C(C)(C)C(=O)OC1c1ccc([N+](=O)[O-])cc1 (stereo unspecified)	-6	-28	-21%
Cc1c(Cl)cccc1NC(=S)NCC1COc2ccccc2O1 (stereo unspecified)	-4	-11	-4%
COc1ccc2nc(-c3ccccc3)nc(SCC(=O)NCC3CCCO3)c2c1 (stereo unspecified)	33*	0	-12%
Cc1ccc(Cn2c(SCC(=O)NCc3ccco3)nc3ccsc3c2=O)cc1	-11	37	11%[7.66 µM]
COc1cc2c(cc1NC(=O)CSc1nc3ccccc3[nH]1)oc1ccccc12	-8	-75*	-38%
Cc1ccccc1N(C)S(=O)(=O)c1ccc2[nH]cc(C(=O)NCC3CCCO3)c(=O)c2c1 (stereo unspecified)	9	-69*	0%

From PubChem BioAssay
